Assay results reported in PubChem BioAssay AID1159580 (chemical genetic matrix, 2015).
About 2,000 (36%) of roughly 5,500 compounds were called active. Inconclusive results (about 18%) are left out. Rule as the data show it: active = normalized growth mostly below about 0.91 (no sharp cut-off); inconclusive = no clear call, values can overlap the other calls; inactive = mostly above about 0.92. The list shows a part of the results.

Experiment: chemical genetic growth profiling, strain panel (AID 1159580);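 also: tested at 20 µM; growth read once vehicle control cultures reached saturation at 30 °C; 1 = growth at the plate median or of vehicle wells; lower values mean less growth of the strain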
Conditions: growth OD

Measured: normalized growth

CC(C)(C)NC[C@@H](O)COc1nsnc1N1CCOCC1
inactive: S. cerevisiae deletion strains, locus YJR075W, strain HOC1, active compounds read low 0.995 | S. cerevisiae deletion strains, locus YKL009W, strain mrt4, active compounds read low 1.03 | S. cerevisiae deletion strains, locus YKL068W, active compounds read low 0.989 | S. cerevisiae deletion strains, locus YKL085W, strain MDH1 (second series), active compounds read low 0.983 | S. cerevisiae deletion strains, locus YKL085W, strain MDH1, active compounds read low 0.983 | S. cerevisiae deletion strains, locus YKL160W, strain elf1, active compounds read low 1.01 | S. cerevisiae deletion strains, locus YKR001C, strain vps1, active compounds read low 0.952 | S. cerevisiae deletion strains, locus YKR026C, strain gcn3, active compounds read low 1.02 | S. cerevisiae deletion strains, locus YKR091W, strain srl3, active compounds read low 1.01 | S. cerevisiae deletion strains, locus YLL001W, strain dnm1, active compounds read low 1 | S. cerevisiae deletion strains, locus YLL026W, active compounds read low 1.01 | S. cerevisiae deletion strains, locus YLL041C, strain sdh2, active compounds read low 1.03 | S. cerevisiae deletion strains, locus YLR027C, strain aat2, active compounds read low 1.01 | S. cerevisiae deletion strains, locus YLR039C, strain RIC1, active compounds read low 1.01 | S. cerevisiae deletion strains, locus YLR058C, strain SHM2, active compounds read low 1 | S. cerevisiae deletion strains, locus YLR102C, strain apc9, active compounds read low 0.976 | S. cerevisiae deletion strains, locus YLR113W, strain HOG1, active compounds read low 0.975 | S. cerevisiae deletion strains, locus YLR221C, strain rsa3, active compounds read low 0.995 | S. cerevisiae deletion strains, locus YLR258W, strain gsy2, active compounds read low 1.01 | S. cerevisiae deletion strains, locus YLR262C, strain YPT6 (second series), active compounds read low 1.03 | S. cerevisiae deletion strains, locus YLR262C, strain YPT6, active compounds read low 1.02 | S. cerevisiae deletion strains, locus YLR268W, strain sec22, active compounds read low 0.961 | S. cerevisiae deletion strains, locus YLR320W, strain mms22, active compounds read low 0.997 | S. cerevisiae deletion strains, locus YLR330W, strain CHS5, active compounds read low 0.989 | S. cerevisiae deletion strains, locus YLR342W, strain FKS1 (second series), active compounds read low 0.992 | S. cerevisiae deletion strains, locus YLR342W, strain FKS1, active compounds read low 1 | S. cerevisiae deletion strains, locus YLR357W, strain rsc2, active compounds read low 0.998 | S. cerevisiae deletion strains, locus YLR370C, strain arc18, active compounds read low 1.02 | S. cerevisiae deletion strains, locus YLR371W, strain rom2, active compounds read low 0.977 | S. cerevisiae deletion strains, locus YLR384C, strain iki3, active compounds read low 1.01 | S. cerevisiae deletion strains, locus YLR418C, strain cdc73, active compounds read low 1.03 | S. cerevisiae deletion strains, locus YML016C, strain PPZ1, active compounds read low 0.988 | S. cerevisiae deletion strains, locus YML032C, strain rad52, active compounds read low 1.01 | S. cerevisiae deletion strains, locus YML120C, strain ndi1, active compounds read low 1.02 | S. cerevisiae deletion strains, locus YML124C, strain tub3, active compounds read low 0.988 | S. cerevisiae deletion strains, locus YMR058W, strain fet3, active compounds read low 1 | S. cerevisiae deletion strains, locus YMR078C, strain ctf18, active compounds read low 0.972 | S. cerevisiae deletion strains, locus YMR125W, strain sto1, active compounds read low 1.02 | S. cerevisiae deletion strains, locus YMR129W, active compounds read low 1.02 | S. cerevisiae deletion strains, locus YMR205C, strain PFK2, active compounds read low 1.02 | S. cerevisiae deletion strains, locus YMR223W, strain ubp8, active compounds read low 1.02 | S. cerevisiae deletion strains, locus YMR231W, strain pep5, active compounds read low 1.01 | S. cerevisiae deletion strains, locus YMR263W, strain SAP30, active compounds read low 0.997 | S. cerevisiae deletion strains, locus YMR307W, strain GAS1, active compounds read low 0.921 | S. cerevisiae deletion strains, locus YNL067W, strain RPL9B, active compounds read low 0.999 | S. cerevisiae deletion strains, locus YNL071W, strain lat1, active compounds read low 1.01 | S. cerevisiae deletion strains, locus YNL153C, strain GIM3, active compounds read low 0.988 | S. cerevisiae deletion strains, locus YNL183C, strain NPR1, active compounds read low 0.934 | S. cerevisiae deletion strains, locus YNL209W, strain ssb2, active compounds read low 1.02 | S. cerevisiae deletion strains, locus YNL233W, strain BNI4, active compounds read low 0.973 | S. cerevisiae deletion strains, locus YNL248C, strain rpa49, active compounds read low 1.02 | S. cerevisiae deletion strains, locus YNL250W, strain rad50, active compounds read low 0.969 | S. cerevisiae deletion strains, locus YNL271C, strain bni1, active compounds read low 0.985 | S. cerevisiae deletion strains, locus YNL298W, strain CLA4, active compounds read low 0.993 | S. cerevisiae deletion strains, locus YNL307C, strain MCK1, active compounds read low 0.974 | S. cerevisiae deletion strains, locus YNL322C, strain KRE1 (second series), active compounds read low 1 | S. cerevisiae deletion strains, locus YNL322C, strain KRE1, active compounds read low 0.993 | S. cerevisiae deletion strains, locus YNR049C, strain mso1, active compounds read low 1.01 | S. cerevisiae deletion strains, locus YNR052C, strain pop2, active compounds read low 0.994 | S. cerevisiae deletion strains, locus YOL006C, strain TOP1, active compounds read low 0.993 | S. cerevisiae deletion strains, locus YOL012C, strain htz1 0.711 | S. cerevisiae deletion strains, locus YOL147C, strain pex11, active compounds read low 0.993 | S. cerevisiae deletion strains, locus YOR001W, strain rrp6, active compounds read low 1.02 | S. cerevisiae deletion strains, locus YOR061W, strain CKA2, active compounds read low 1 | S. cerevisiae deletion strains, locus YOR069W, strain VPS5, active compounds read low 0.99 | S. cerevisiae deletion strains, locus YOR070C, strain gyp1, active compounds read low 1.01 | S. cerevisiae deletion strains, locus YOR080W, strain dia2, active compounds read low 1.02 | S. cerevisiae deletion strains, locus YOR083W, strain WHI5, active compounds read low 0.981 | S. cerevisiae deletion strains, locus YOR106W, strain vam3, active compounds read low 1.03 | S. cerevisiae deletion strains, locus YOR136W, strain idh2, active compounds read low 0.988 | S. cerevisiae deletion strains, locus YOR144C, strain elg1, active compounds read low 0.982 | S. cerevisiae deletion strains, locus YOR184W, strain ser1, active compounds read low 0.989 | S. cerevisiae deletion strains, locus YOR231W, strain MKK1, active compounds read low 0.988 | S. cerevisiae deletion strains, locus YOR265W, strain rbl2, active compounds read low 1.02 | S. cerevisiae deletion strains, locus YOR270C, strain vph1, active compounds read low 1.04 | S. cerevisiae deletion strains, locus YOR290C, strain snf2, active compounds read low 1.01 | S. cerevisiae deletion strains, locus YOR316C, strain cot1, active compounds read low 0.978 | S. cerevisiae deletion strains, locus YPL051W, strain arl3, active compounds read low 1.01 | S. cerevisiae deletion strains, locus YPL078C, strain atp4, active compounds read low 1.01 | S. cerevisiae deletion strains, locus YPL106C, strain sse1, active compounds read low 0.994 | S. cerevisiae deletion strains, locus YPL240C, strain hsp82, active compounds read low 1.02 | S. cerevisiae deletion strains, locus YPL241C, strain CIN2, active compounds read low 0.992 | S. cerevisiae deletion strains, locus YPL256C, strain CLN2, active compounds read low 0.984 | S. cerevisiae deletion strains, locus YPR119W, strain clb2, active compounds read low 0.983 | S. cerevisiae deletion strains, locus YPR141C, strain kar3, active compounds read low 0.973 | S. cerevisiae deletion strains, locus YPR163C, strain tif3, active compounds read low 0.982 | S. cerevisiae deletion strains, locus YPR167C, strain met16, active compounds read low 0.989 | S. cerevisiae deletion strains, strain wtn01, active compounds read low 0.943 | S. cerevisiae strains, strain wild type, active compounds read low 0.994
